Source: PubChem BioAssay (National Center for Advancing Translational Sciences (NCATS))
HT1080 IDH1KD tx = kills HT-1080 cells with IDH1 knockdown. HT-1080 IDH1 knockdown viability, ATP luminescence, 48 h. Potency, µM (top dose mostly 46.1 µM), without a hit: at the top dose activity, negative = toxicity, hits mostly cytotoxic. hit rate 2% among 360,000. AID 686971;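 also: potency is read from the fitted curve at half-maximal effect; 0% = DMSO wells and -100% = cell-free medium wells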
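Knockdown cells (IDH1KD HT-1080) received compounds 2 h after plating at 750 cells/well and were kept 48 h at 37 °C in 5% FBS RPMI. A CellTiter-Glo luminescence read gave % activity for curve fitting.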
DT40 TDP1 no CPT = qHTS for Inhibitors of human tyrosyl-DNA phosphodiesterase 1 (TDP1): qHTS in cells in absence of CPT. Potency, µM (highest dose often 46.2 µM), inactives show at the highest dose activity change, negative = growth inhibition, actives largely listed as inhibitors. AID 686978, 2013. DT40 Tdp1-/- hTDP1 cells, no CPT, ATP luminescence, 48 h. hit rate 15% among 420,000; also: potency is read from the fitted curve at half-maximal effect; nearly all actives have a fitted effect of over 55% in size
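Compound effects on proliferation are scored in DT40 Tdp1-/-;hTDP1 cells in the absence of CPT. ATP levels (CellTiter-Glo luminescence) are recorded after a ≥48 hr, 37 °C incubation.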
HT1080-NT tox = kills 2HG-producing HT-1080-NT fibrosarcoma cells. hit rate 1.6% among 360,000. Potency, µM (titrated, usually from 46.1 µM), inactives show top-dose activity, negative = less viability, usual class: cytotoxic. HT-1080-NT fibrosarcoma viability, CellTiter-Glo ATP luminescence, 48 h;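 also: NT is the 2HG producing partner of a matched IDH1 knockdown line; potency is read from the fitted curve at half-maximal effect; 0% = DMSO-treated cells and -100% = media-only wells without cells; nearly all actives have a fitted effect of over 55% in size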
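Fibrosarcoma NT cells, 750 per well in 5% FBS RPMI, were exposed to compound for 48 hours. Viability: CellTiter-Glo luminescence.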
IL1B secr inh = inflammasome signaling inhibition, IL-1 beta readout; activity change, % at 57.5 µM; THP-1 LPS/ATP IL-1B secretion, AlphaLISA, 16 h; hits give low values; AID 743279; hit rate 4.7% among 360,000; in the data active = activity change below about -50%; inconclusive = mostly about -30% to -49%
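Secreted IL-1B measured by AlphaLISA bead assay after 16 h compound exposure of THP-1 cells; compounds (final up to 57.5 uM) added 1 h before LPS (250 ng/mL) and ATP (1.25 mM) stimulation; lower signal means less secretion.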
TDP1 cell CPT = growth inhibition of DT40 Tdp1-/-;hTDP1 cells with camptothecin (screen for TDP1 inhibitors) | chicken DT40 Tdp1-/-;hTDP1 cells + 20 nM CPT, ATP luminescence, 48 h | hit rate 12% among 420,000 | Potency, µM (top dose mostly 46.2 µM), without a hit: at the highest dose activity change, negative = growth inhibition, usual class: inhibitors; also: potency is read from the fitted curve at half-maximal effect; nearly all actives have a fitted effect of over 55% in size
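Chicken DT40 Tdp1-/- cells stably complemented with human TDP1 were seeded at 400 cells/well in medium containing 20 nM camptothecin, exposed to pin-transferred compounds, and grown at 37 °C for at least 48 hr. Viability was read as ATP luminescence.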
* marks the source's active call; other numbers are inactive results; u = inconclusive; x = no result shown. Rows were chosen to be rich in hits. Some 19% of all compounds tested hit in one or more screens of this group. Unless noted, calls follow the shape of the dose curve; as a rule, active = well fitted curve in the direction sought with a large enough effect; inconclusive = small, poorly fitted or top-dose-only effect, or another doubt; inactive = no such curve, though single readings can be large; an effect the other way counts as inactive or inconclusive. Unless noted, % is scaled to controls: 0 for no effect and ±100 for the full control effect.

SMILES | HT1080 IDH1KD tx | DT40 TDP1 no CPT | HT1080-NT tox | IL1B secr inh | TDP1 cell CPT
Cc1ccccc1S(=O)(=O)Cc1ccc(C(=O)N(C)C2CCCCC2)o1 | 4% | u | 19% | -17 | u
COc1ccc(/C=C/C(=O)ONC2=NCCCCC2)cc1OC | u | u | -22% | -6 | 23µM*
CCN(c1ccccc1)S(=O)(=O)c1cccc(C(=O)NCC(c2ccco2)N2CCCC2)c1 (stereo not drawn) | -1% | u | -3% | -19 | u
NS(=O)(=O)c1cc(Cl)c(NC(=O)COC(=O)c2ccccn2)c(Cl)c1 | 4% | 7% | -4% | 11 | -11%
CCN(C(=O)CSc1nc2ccccc2n1Cc1cc(C)ccc1C)c1ccccc1 | x | 23µM* | x | x | 16µM*
COc1ccc(NC(=O)Nc2cccc(F)c2)c(OC)c1 | -3% | -11% | -4% | u | -5%
O=C(c1cccc(F)c1)N1CCC[C@@]2(CCN(c3ccccn3)C2)C1 | x | -21% | x | x | -1%
CS(=O)(=O)Nc1ccc(-c2cccc3nccn23)cc1 | -1% | 0% | 9% | 19 | 3%
CSc1ccc(CN2CCC2(C)C(=O)NC2CCc3ccccc32)cc1 (stereo not drawn) | u | 16µM* | u | -1 | u
Cc1ccccc1C(=O)N(Cc1nc2ccccc2c(=O)[nH]1)C1CCCC1 | u | u | u | -3 | u
COc1cc(C)nc(N(Cc2ccccc2)S(=O)(=O)c2ccc(C)cc2)n1 | -19% | 18µM* | -13% | u | u
CCC(C(=O)O)N1C(=O)/C(=C/C(C)=C/c2ccccc2)SC1=S (stereo not drawn) | -13% | -2% | -7% | -6 | 5%
OC(c1cccc(Cl)c1)c1nc(-c2csc3ccccc23)cs1 (stereo not drawn) | u | u | u | 13 | 15µM*
CN(c1ccc(C(=O)Nc2ccc(Cl)cn2)cc1)S(=O)(=O)c1ccccc1 | -20% | 21µM* | u | -9 | u
N#Cc1ccc(C(=O)NCC(c2ccco2)N2CCCC2)cc1 (stereo not drawn) | 22% | -6% | 14% | 30 | -6%
O=[N+]([O-])c1cc(S(=O)(=O)N2CCOCC2)ccc1NS(=O)(=O)c1ccccc1 | 12% | -22% | -2% | -83* | 21%
COc1cccc(C=NNC(=O)c2ccncc2)c1O | 1.5µM* | 0.18µM* | u | 185 | 0.92µM*
O=C(Nc1cccc(NC(=O)c2ccco2)c1)c1ccccc1 | 1% | -16% | -7% | -12 | -20%
C[C@@H]1COC(=O)[C@H](NC(=O)OCC2c3ccccc3-c3ccccc32)C/C=C\C[C@@H](CC(=O)N[C@@H](CO)Cc2ccccc2)C(=O)N1 | 1% | 8.2µM* | 0% | 20 | 8.2µM*
O=C(/C=N/NC(=O)c1ccccc1Br)c1ccccc1 | -8% | u | -3% | -6 | u
O=C(Nc1ccc(COc2ccccc2)cc1)Nc1cccc(C(=O)O)c1 | 0% | -5% | -10% | 3 | 7%
O=C(Nc1cccc(S(=O)(=O)N2CCOCC2)c1)c1ccc(Cl)c([N+](=O)[O-])c1 | -1% | u | 3% | -99* | u
CCOC(=O)c1csc(NC(=O)CCS(=O)(=O)c2ccc(Cl)cc2)n1 | -6% | 18µM* | -1% | -12 | u
Cc1ccc(S(=O)(=O)N2CCN(c3nc(-n4ccnn4)nc4ccccc34)CC2)cc1 | 12% | 16µM* | 20% | x | 13µM*
COc1ccc(C(=O)N2CCC(c3nc(-c4ccc(S(=O)(=O)N5CCCC5)cc4)no3)CC2)cc1 | x | 21µM* | x | x | 23µM*
SMILES | HT1080 IDH1KD tx | DT40 TDP1 no CPT | HT1080-NT tox | IL1B secr inh | TDP1 cell CPT
O=[N+]([O-])c1cc(CS(=O)(=O)Oc2ccc(Cl)cc2)c(O)c([N+](=O)[O-])c1 | 4% | -20% | 16% | 13 | 2%
Cc1cc(S(=O)(=O)Nc2ccc3c(c2)n(C)c(=O)n3C)ccc1F | -6% | 29µM* | -1% | -18 | 21µM*
CCOc1cccc(C2C=C(c3ccc4c(c3)OCO4)NC(c3ccccc3F)N2)c1O (stereo not drawn) | x | 16µM* | x | x | 11µM*
COC(=O)c1cc2c(=O)c3ccccc3oc2nc1/C=C/N(C)C | -9% | -27% | -10% | -3 | 1%
O=C(c1ccncc1)N1N=C(C2CC2)CC1(O)C(F)(F)F (stereo not drawn) | 12% | 5.2µM* | 3% | 5 | 3.7µM*
CN1CCN(C(=S)c2ccc(OCC(=O)Nc3cccc(C(F)(F)F)c3)cc2)CC1 | -20% | 9.2µM* | -18% | u | 21µM*
CCN(CC)C(=O)Cn1cc(SCC(=O)Nc2ccc(C)cc2)c2ccccc21 | x | 26µM* | x | x | u
CCc1nc(N2CCN(Cc3ccc4c(c3)OCO4)CC2)c2oc3ccccc3c2n1 | u | 26µM* | u | -28 | 26µM*
COc1cccc(-c2c(-c3cc(OC)cc(OC)c3)n(C)c3ccc(-c4cnc(N5CCOCC5)nc4)cc23)c1 | 7% | 23µM* | u | 18 | 13µM*
O=C(Nc1cccc(-c2csc(Nc3cccc(C(F)(F)F)c3)n2)c1)c1ccccc1 | u | u | -20% | 4 | u
CC(C)(C)OC(=O)C[C@@H]1C/C=C\C[C@@H](CC(=O)N(CCO)Cc2ccccc2)C(=O)N2CCC[C@H]2COC1=O | 11% | u | 10% | 1 | u
CN(Cc1nccn1C)C(=O)c1ccc2nc(Cc3ccccc3F)oc2c1 | 11% | 18% | 7% | 4 | -3%
O=C1/C(=C\c2ccc(O)cc2)SC(=S)N1/N=C/c1ccc(O)cc1 | 6% | -1% | 1% | -16 | -25%
CC1(C2CC2)NC(=O)N(CC(=O)N2CCN(c3cccc(C(F)(F)F)c3)CC2)C1=O (stereo not drawn) | 1% | 12µM* | -2% | -3 | 15µM*
COc1ccc(C(=O)N2CCc3ccccc3C2)cc1S(=O)(=O)N1CCCC1 | -1% | u | 8% | 25 | u
Nc1ccc2c(c1)[nH]c(=O)c1ccccc12 | u | u | -2% | -75* | u
COc1cc2c(cc1OC)CN(C(=O)c1ccc(OC)c(S(=O)(=O)N3CCCC3)c1)CC2 | -16% | 29µM* | -6% | -8 | u
Cc1cccc(CN2CCN(C3CN(Cc4cn(Cc5cccc(Cl)c5)nn4)S(=O)(=O)C3)CC2)c1 (stereo not drawn) | 2% | 15µM* | -1% | 4 | 18µM*
O=C(NCc1ccccc1)C(c1ccco1)N(C(=O)c1csnn1)c1ccccc1 (stereo not drawn) | -2% | -10% | 0% | 0 | 0%
O=C1CC(c2nnc(Cc3ccccc3Cl)o2)CN1c1ccccc1 (stereo not drawn) | x | -3% | x | x | -2%
Cc1ccc(-n2cc(CNC(C)c3cnn(C)c3)c(-c3ccc(F)cc3)n2)cc1 (stereo not drawn) | -25% | 21µM* | -2% | -1 | 18µM*
